Source: PubChem (National Center for Advancing Translational Sciences (NCATS))
The list is not random: actives were taken first. Their share in the collection is about 6.2%.
Gal4-VP16 FLuc – counter-screen for ROR gamma inhibitors: Gal4-VP16 reporter. Drosophila S2 Gal4-VP16 UAS-luciferase, luminescence, 20 h. Potency, µM (series often up to 53.6 µM), inactives show at the highest dose activity, negative = inhibition, most hits filed as inhibitors. actives 3.5% (n = 310,000);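 further: Gal4-VP16 expression switched on by copper sulfate through the metallothionein promoter; nearly all actives have a fitted effect of over 50% in size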
RORg inh – blocks mouse ROR gamma transcriptional activity; P51450; Drosophila S2 Gal4-RORgamma UAS-luciferase reporter, 20 h; Potency, µM (titrated, usually from 53.6 µM), for the others: at the highest dose activity change, negative = inhibition, usual class: inhibitors; actives 5.4% (n = 310,000); AID 2551; further: nearly all actives have a fitted effect of over 60% in size
Target sequence (P51450 whole entry, looked up, the tested form may be a part): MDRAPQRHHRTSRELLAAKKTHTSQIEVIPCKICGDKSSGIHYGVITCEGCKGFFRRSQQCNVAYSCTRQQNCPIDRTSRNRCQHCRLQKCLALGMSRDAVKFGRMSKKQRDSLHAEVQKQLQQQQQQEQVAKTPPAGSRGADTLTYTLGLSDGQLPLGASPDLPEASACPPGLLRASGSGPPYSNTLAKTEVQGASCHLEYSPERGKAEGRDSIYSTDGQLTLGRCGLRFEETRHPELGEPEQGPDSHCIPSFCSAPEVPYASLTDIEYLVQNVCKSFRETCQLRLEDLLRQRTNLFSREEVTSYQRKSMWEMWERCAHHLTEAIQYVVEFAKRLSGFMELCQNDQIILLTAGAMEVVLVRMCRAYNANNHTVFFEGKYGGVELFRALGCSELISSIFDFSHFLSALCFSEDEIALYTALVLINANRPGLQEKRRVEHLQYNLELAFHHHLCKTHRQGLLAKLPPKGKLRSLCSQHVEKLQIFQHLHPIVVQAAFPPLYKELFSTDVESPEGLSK
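Stably transfected Drosophila Schneider cells are the test system, with ROR gamma fused to Gal4 and luciferase under UAS control; luminescence is read after 20 hr of 700 uM copper sulfate induction at ambient temperature.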
Luc counter – blocks Kinase-Glo luciferase, a counter-screen artifact; Potency, µM (series often up to 38.3 µM), for the others: at the top dose activity change, negative = inhibition, actives largely listed as inhibitors; actives 0.28% (n = 200,000); AID 1379; Q27757; Kinase-Glo luciferase, ATP luminescence, 8 min; further: nearly all actives have a fitted effect of over 60% in size
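Compound is pinned into ATP-containing buffer (10 uM ATP, imidazole pH 7.2, 7 mM MgCl2). Kinase-Glo luciferase reagent is then added. Light output is recorded following an 8-min room-temperature incubation.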
The depositor's hits bear a star; u = inconclusive; x = no result shown; [ ] = dose if it differs, or a comment. The call rests on the fitted dose curve; in most records, active means well fitted curve in the direction sought with a large enough effect; inconclusive means small, poorly fitted or top-dose-only effect, or another doubt; inactive means no such curve, though single readings can be large; an effect the other way counts as inactive or inconclusive. On the % scale 0 is the no-effect control and ±100 the full control effect; potency means the concentration at half of the fitted maximal effect.

SMILES	Gal4-VP16 FLuc	RORg inh	Luc counter
Cc1cc(C)nc(Nc2ccc(Cl)cc2C)n1	-7.2%	8.4%	x
Fc1ccccc1NC(=S)N/N=C/c1ccccc1Br	4.47µM*	3.16µM*	-3.5%
COc1ccc(C(=O)CSc2nc3ccccc3n2CC(=O)c2ccccc2)cc1	-4.1%	-10.4%	3.9%
COc1ccc2cc(C(=O)N(C)Cc3ccccc3)[nH]c2c1	4.1%	28.3%	x
COC(=O)C(c1ccc(OC)c(OC)c1)C1c2ccccc2C=C(C)N1C(=O)OC (stereo not given)	-9.6%	34.8%	-3.3%
COc1ccc(C2(CNC(=O)C(=O)Nc3ccc(C)cc3)CCOCC2)cc1	2.5%	24.7%	-3.5%
O=C(O)COc1ccc(/C=N/NC(=O)C(O)(c2ccccc2)c2ccccc2)cc1	-0.9%	-21.6%	x
O=C(/C=C/c1ccc(Cl)cc1Cl)NC(=S)Nc1ccccn1	5.01µM*	2.82µM*	-2.8%
CCc1cccc(NS(=O)(=O)c2c(C)nc3scc(C)n3c2=O)c1	-0.4%	43.9%	x
CCNC(=S)NCc1ccc2[nH]c(C)cc2c1	10.2%	u	-3.4%
O=C(O)CCSc1nnc(-c2ccncc2)n1-c1ccccc1	0.2%	15.8%	7.9%
Cc1ccc(C(=O)NC(=S)Nc2cc(-c3nc4ccccc4s3)ccc2C)cc1	-14.7%	-27.9%	-5.8%
CCCCC(=O)/C=C/n1c(=S)oc2ccccc21	u	u	-4.0%
FC(F)Sc1nc2ccccc2[nH]1	u	12.6µM*	x
NC(Cc1ccc(O)c(O)c1)C(=O)O (stereo not given)	-10.8%	-37.0%	-5.0%
CCCCNC(=O)CSc1nc2ccccc2c(=O)n1CCNC(C)=O	-4.9%	21.8%	0.9%
Cn1c(/C=N/NC(=O)c2ccccc2)nc2ccccc21	-0.3%	12.6µM*	-0.4%
CCOc1cc(S(=O)(=O)NCc2cccnc2)c(C)cc1C	-15.4%	10.0%	4.6%
Cc1cc2nc(-c3ccc[nH]c3=O)n(Cc3ccc(F)cc3)c2cc1C	-11.4%	8.9%	x
CCO/C=C/C(O)(CNC(=O)c1ccc(C(C)(C)C)cc1)C(F)(F)F (stereo not given)	20µM*	-85.4%	2.2%
Cc1ccc(NC(=O)N2C3CCCC2CC(NC(=O)C2CC2)C3)cc1 (stereo not given)	2.5%	-17.8%	x
COc1cccc(C(=O)N2N=C(c3ccccn3)CC2(O)C(F)(F)F)c1 (stereo not given)	5.01µM*	2µM*	x
CN(C)c1ccc(-c2ccc(C3C4C=CCCC4(C)C(=O)N3Cc3ccccc3)c(F)c2)cc1 (stereo not given)	-7.9%	19.4%	x
CSc1ccccc1OCc1cc(C(=O)N(C)C2CCCc3ccccc32)no1 (stereo not given)	12.7%	43.1%	x
CCN(C/C=C/C#CC(C)(C)C)Cc1cccc(OCc2cc(-c3ccsc3)cs2)c1	5.8%	1.5%	x
SMILES	Gal4-VP16 FLuc	RORg inh	Luc counter
O=C(Nc1ccncc1)c1ccc(-c2ccccc2)cc1	u	7.94µM*	5.8%
Cc1csc(SC(C)C(=O)NCC2CCCCC2)n1 (stereo not given)	1.2%	17.7%	10.2%
Brc1ccc(-c2c[n+]3c(n2-c2ccccc2)SCC3)cc1	-9.4%	18.0%	x
Cn1c(Cn2c(=O)sc3ccccc32)nnc1SCc1ccccc1	1.0%	-22.9%	-0.2%
CCc1nnc(NC(=O)CSc2nc3cc(OC)ccc3cc2C)s1	4.3%	u	-0.3%
NC(=O)N/N=C/c1ccc(-c2ccc([N+](=O)[O-])cc2)o1	-19.8%	-9.6%	x
COC1=C(OC)C(=O)C(C/C=C(\C)CC/C=C(\C)CC/C=C(\C)CC/C=C(\C)CC/C=C(\C)CC/C=C(\C)CC/C=C(\C)CC/C=C(\C)CC/C=C(\C)CCC=C(C)C)=C(C)C1=O	-6.2%	1.0%	2.0%[39.9 µM]
CCOC(=O)N1CCC(=NNC(=O)NC2CCCCC2)CC1	-15.9%	6.1%	-0.8%
Cn1c(SCC(=O)Nc2ccccc2)nc2c([nH]c3ccccc32)c1=O	12.6µM*	u	1.7%
Cc1ccc(CNc2nc3ccccc3n2C)o1	8.8%	-31.6%	x
CCOC(=O)c1ccccc1NC(=O)CSc1nc(N)cc(=O)[nH]1	-1.1%	-18.3%	x
O=C1/C(=C/c2cccc(Br)c2)SC(=S)N1CCC(=O)N(CCO)c1ccccc1	-12.4%	-5.6%	x
COc1ccc(OC)c(NC(=S)N(CCc2c(C)[nH]c3ccccc23)Cc2cccs2)c1	7.5%	8.91µM*	0.8%
CC1(C)OC(=O)N(c2ccccc2)C12C=Cc1cc(Br)ccc1O2 (stereo not given)	-5.1%	13.9%	4.9%
Oc1ccc(N=Cc2ccc(O)c(O)c2)cc1	10µM*	4.47µM*	-19.5%
COC(=O)c1ccc(-c2nn(C)c(=O)c3ccccc23)cc1	-1.6%	35.1%	3.9%
O=C(c1ccoc1)N1CCCC(CO)(CCCc2ccccc2)C1 (stereo not given)	1.6%	-19.3%	x
CCc1ccc(-n2c(Cc3ccccc3)n[nH]c2=S)cc1	u	2µM*	-1.6%
O=C(COc1ccc(Cl)cc1Cl)N/N=C/C1CC=CCC1 (stereo not given)	1.5%	17.4%	x
COc1cc(Cl)ccc1NC(=S)N(CCN1CCOCC1)C1CCN(C(C)=O)CC1	-6.8%[10 µM]	28.6%	1.4%
COc1ccc(NC(=O)c2ccccc2C)cc1	-23.6%	-42.2%	x
O=C(c1cnccn1)N1CCC2(CC1)CN(c1cccc(-c3ccccc3)c1)C2	5.01µM*	-3.5%	-3.9%
COc1ccc(OC(=O)/C=C/c2ccc([N+](=O)[O-])cc2)cc1	8.91µM*	u	x
CC(C)(C)c1ccc2c(c1)OC(C(=O)N/N=C\c1ccc(-c3cccc(C(=O)O)c3)o1)CO2 (stereo not given)	-3.4%	26.7%	x
S=c1[nH]nc(CSCc2ccccc2Cl)n1C1CCCCC1	u	0.501µM*	-1.1%
SMILES	Gal4-VP16 FLuc	RORg inh	Luc counter
COc1ccc2[nH]c(C)c(CCN(Cc3cccs3)C(=S)Nc3cccc(F)c3)c2c1	u	1.58µM*	-4.1%
CNC(=S)NNC(=O)COc1ccccc1C	10µM*	7.08µM*	-2.6%
CCOc1ccc(C(CCc2ccccc2)NC(=O)c2ccccc2F)cc1OCC (stereo not given)	2.2%	13.8%	-1.2%
Cc1cc(C)c2cccc(NC(=S)NC(=O)c3ccccc3)c2n1	3.16µM*	u	-2.5%
Cc1ccc(Cc2cnc(N3C(=N)SC(c4ccccc4)C3=O)s2)cc1 (stereo not given)	3.98µM*	11.2µM*	x
COc1cc(=O)[nH]c(SC(C)C(=O)Nc2cccc3ccccc23)n1 (stereo not given)	-8.7%	-7.7%	x
O=C1CC(N2CCCN(C3CC(=O)N(c4ccc(F)cc4)C3=O)CC2)C(=O)N1c1ccc(F)cc1 (stereo not given)	u	17.8µM*	6.6%
CCOc1ccc(OCc2cccc(C(=O)O)c2)cc1	u	1.58µM*	11.2µM*
COc1cc(OC)cc(C(=O)NCc2n[nH]c(=S)n2-c2ccccc2)c1	3.1%	26.0%	1.2%
O=C(O)C(Cc1ccc2c(c1)oc1ccccc12)NCP(=O)(O)O (stereo not given)	-10.7%	13.6%	x
Cc1cc(C)cc(C(=O)NC(=S)Nc2ccc(Cc3ccncc3)cc2)c1	u	7.94µM*	0.8%
CN1c2ccccc2C(C)(C)[C@]12C=Cc1cc(O)ccc1O2	15.8µM*	-129.8%	-4.5%
CCCn1c(=S)[nH]c2cc(C(=O)N3CCc4ccccc43)ccc2c1=O	3.55µM*	2.82µM*	-0.7%
O=c1[nH]c(=O)n(Cc2ccco2)c2c1C(C(F)(F)F)(C(F)(F)F)N=C(CCC1CCCCC1)N2	u	-7.4%	-3.2%
CCOC(=O)c1cnc2ccc(C)cc2c1Sc1ccccc1	-3.7%	-33.3%	1.7%
CN1CCN(C(=O)CN(C)S(=O)(=O)c2ccc(F)cc2)CC1	4.4%	-4.0%	x
O=C(COc1ccc(Br)cc1Br)NNC(=O)c1cccs1	0.4%	-6.4%	x
C=CCC1(CC=C)CCCN1C(=O)c1cc(COc2ccc(F)c(F)c2)on1	u	8.7%	x
COc1c(O)cc2c(-c3ccccc3)cc(=O)oc2c1OC	3.0%	u	-2.2%
Cc1cc(C(=O)Nc2ccc(S(=O)(=O)N3CCCC3)cc2)cs1	9.0%	21.4%	0.4%
